PubChem BioAssay (NCATS)
Records with an inconclusive call do not appear. Activity calls are given as the source filed them. Unless noted, the call rests on the fitted dose curve; in most records, active means well fitted curve in the direction sought with a large enough effect; inconclusive means small, poorly fitted or top-dose-only effect, or another doubt; inactive means no such curve, though single readings can be large; an effect the other way counts as inactive or inconclusive.

Legend:
[1] = target: DNA polymerase III PolC-type (Bacillus subtilis (strain 168)) (UniProt P13267); experiment: qHTS Validation Assay for the Inhibitors of DNA Replication in Gram-Positive Bacteria (AID 485295); conditions: Gram-positive bacterial DNA replication assay; series mostly up to 57.1 µM;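 further: PicoGreen fluorescence of double-stranded DNA made on primed circular M13 template; 0% = DMSO wells and -100% = EDTA-quenched background wells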
Summary of the method: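 Reconstituted B. subtilis holoenzyme (Pol III, beta clamp, SSB, primase) was preincubated with compound at room temperature, then given single-stranded circular M13Gori plus dNTPs and NTPs. EDTA-containing PicoGreen stopped the reaction, and dsDNA product was read by fluorescence.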

[2] = target: Tumor susceptibility gene 101 protein (Homo sapiens) (UniProt Q99816); experiment: qHTS Validation Assay for Iinhibitors of HIV-1 Budding by Blocking the Interaction of PTAP/TSG101 (AID 485342; calls by dose curve; further: 0% is about no effect); conditions: TSG101-PTAP binding, fluorescence polarization, 4-point titration; series mostly up to 115 µM
Summary of the method: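 Tsg101 binding domain (10 uM final) in pH 7.5 HEPES/NaCl/Tween 20/EDTA/TCEP buffer was mixed with pin-transferred compounds, then FITC-labeled PTAP peptide (50 nM final) was added; after 20 min at r.t., fluorescence polarization was read.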

[3] = qHTS Validation Assay to Find Inhibitors of Chronic Active B-Cell Receptor Signaling (AID 485345; active means well fitted curve in the direction sought with a large enough effect in the main read-out, with a control signal flat, not every such curve was filed as active;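 further: 0% = untreated basal cells and 100% = 10 µM MG-132 proteasome inhibitor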); conditions: ABC-DLBCL cells, chronic BCR signaling reporter, CBG luciferase; series mostly up to 46.1 µM
Summary of the method: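 TMD8 ABC-DLBCL cells with dox-inducible green luciferase–IκBα fusion and red native luciferase; compounds 46 uM–3 nM, 4 h at 37C with doxycycline in 0.5% FBS IMDM. Green/red ratio normalized to basal and 10 uM MG-132.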

[4] = target: Beta-2 adrenergic receptor (Homo sapiens) (UniProt P07550); experiment: qHTS validation assay of beta-arrestin-biased ligands of beta2-adrenergic receptor (AID 485366); conditions: cell-based beta-arrestin recruitment to ADRB2, qHTS; series mostly up to 46.1 µM; further: 0% is about no effect
Summary of the method: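 Agonism was measured as beta-arrestin recruitment to recombinant beta2-AR, releasing tTA to drive luciferase. Cells were exposed for 18 hr at 37 degrees C to a series up to 46 microM. %Activity from corrected luminescence gave concentration-response curves.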

[5] = target: Thioredoxin reductase 1, cytoplasmic (Rattus norvegicus) (UniProt O89049); experiment: qHTS Assay for Substrates of Mammalian Selenoprotein Thioredoxin Reductase 1 (TrxR1) (AID 488772); conditions: purified TrxR1, NADPH consumption substrate assay; series mostly up to 57.1 µM;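 further: 0% is about no effect; a drop in NADPH fluorescence below the no-compound background marks a TrxR1 substrate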
Summary of the method: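 In this dual-purpose format, potential substrates are identified from the first fluorescence read after selenite addition, not from the 8-minute delta. Rat enzyme is preincubated with NADPH and then with compound at ~22 deg C.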

[6] = target: Thioredoxin reductase 1, cytoplasmic (Rattus norvegicus) (UniProt O89049); experiment: qHTS Assay for Inhibitors of Mammalian Selenoprotein Thioredoxin Reductase 1 (TrxR1) (AID 488773); conditions: purified TrxR1 enzyme activity; series mostly up to 57.1 µM;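 further: drop in NADPH fluorescence over an 8 min run after selenite addition; on the % scale 0 is the no-effect control and ±100 the full control effect; nearly all actives have a fitted effect of over 40% in size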
Summary of the method: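 Inhibition is scored from the loss of NADPH fluorescence between first and last reads of an 8-min kinetic run. Selenite (400 uM) was the substrate, added after 15 min compound preincubation at room temperature.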

[7] = target: Flap endonuclease 1 (Homo sapiens) (UniProt P39748); experiment: qHTS Validation Assay for the Inhibitors of Human Flap endonuclease 1 (FEN1) (AID 488816); conditions: FEN1 nuclease activity, fluorogenic DNA substrate; series mostly up to 57.1 µM; further: on the % scale 0 is the no-effect control and ±100 the full control effect
Summary of the method: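 Steps: add FEN1 (10 nM reagent) or buffer only; pin compounds; hold 15 min at room temperature; start with substrate, 50 nM final; read at 0 and 15 min; correct, normalize and fit a four-parameter Hill curve.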

[8] = target: Chromobox protein homolog 1 (Homo sapiens) (UniProt P83916); experiment: qHTS Validation Assay for Inhibitors of HP1-beta Chromodomain Interactions with Methylated Histone Tails (AID 488953); conditions: HP1-beta chromodomain / methylated histone peptide binding assay; series mostly up to 114 µM;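 further: loss of AlphaScreen luminescence from HP1-beta binding biotinylated H3K9me3 peptide; on the % scale 0 is the no-effect control and ±100 the full control effect; nearly all actives have a fitted effect of over 50% in size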
Summary of the method: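 AlphaScreen proximity readout: streptavidin donor and Ni-chelate acceptor beads, 10 ug/mL final, 30 min dark, RT. Complex of 50 nM HP1-beta and 50 nM b-H3(1-18)K9me3 formed 30 min, then compound-treated 30 min; PBS pH 7.4/0.01% Tween-20.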

[9] = target: Methanococcus maripaludis chaperonin (MmCpn) (UniProt Q6LX38); experiment: High-Throughput Screening for Modulators of Cytosolic Chaperonin Activity: MmCpn Primary Screen (AID 488978); conditions: Purified MmCpn ATPase activity, ADP HTRF detection, 10 min; series mostly up to 76.9 µM;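 further: 50 nM MmCpn enzyme hydrolysing 30 µM ATP at 37 °C; 0% is about no effect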
Summary of the method: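 MmCpn (50 nM final) was preincubated with compound 5 min at RT, then 30 uM ATP (final) was added and the reaction ran 10 min at 37C. ADP produced was detected by Transcreener HTRF (ex 320 nm; em 590/665 nm).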

[10] = target: D(1A) dopamine receptor (Homo sapiens) (UniProt P21728); experiment: HTS Assay for Allosteric Agonists of the Human D1 Dopamine Receptor: Primary Screen for Agonists (AID 488981); conditions: Inducible HEK293 T-REx D1 cells, calcium-flux fluorescence, 180 s kinetic; series mostly up to 41.8 µM; further: 0% is about no effect
Summary of the method: (§1)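 Tetracycline-induced HEK293 T-REx cells force-coupled to calcium signalling were incubated overnight at 30 C and dye-loaded at room temperature. Calcium flux over 180 s after compound addition flagged agonists; a further 180 s read after EC20 dopamine flagged potentiators.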

[11] = target: D(1A) dopamine receptor (Homo sapiens) (UniProt P21728); experiment: HTS Assay for Allosteric Agonists of the Human D1 Dopamine Receptor: Primary Screen for Potentiators (AID 488982); conditions: HEK293 T-REx D1 inducible cells, calcium flux, kinetic fluorescence; series mostly up to 8.37 µM; further: 0% is about no effect
Summary of the method: as §1

[12] = target: D(1A) dopamine receptor (Homo sapiens) (UniProt P21728); experiment: HTS Assay for Allosteric Agonists of the Human D1 Dopamine Receptor: Primary Screen for Antagonists (AID 488983); conditions: D1 receptor cell assay, antagonist mode, qHTS titration; series mostly up to 41.8 µM;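 further: calcium flux response to an EC80 dopamine challenge measured with no-wash dye; on the % scale 0 is the no-effect control and ±100 the full control effect; nearly all actives have a fitted effect of over 65% in size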
Summary of the method: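 Calcium flux readout, no-wash dye, inducible HEK293 T-REx D1 line (force-coupled). Compound added after 10 s baseline, 180 s kinetic read; then dopamine at EC80, further 180 s read.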

[13] = target: ATPase family AAA domain-containing protein 5 (Homo sapiens) (UniProt Q96QE3); experiment: Validation screen for small molecules that inhibit ELG1-dependent DNA repair in human embryonic kidney (HEK293T) cells expressing luciferase-tagged ELG1 (AID 493107); conditions: HEK293T ELG1-luciferase level, luminescence, 5-fluorouridine co-treatment, 16 h; series mostly up to 46.1 µM;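 further: cells co-treated with the DNA-damaging agent 5-fluorouridine alongside compound; on the % scale 0 is the no-effect control and ±100 the full control effect; inhibitors lower the ELG1-luciferase luminescence signal; nearly all actives have a fitted effect of over 70% in size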
Summary of the method: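 ELG1-luciferase HEK293T reporter; 5-fluorouridine + compound/DMSO, 16 hr, 37 °C, 5% CO2; ONE-Glo 30 min RT; luminescence read, qHTS format.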

[14] = Quantitative high throughput screen for delayed death inhibitors of the malarial parasite plastid, 96 hour incubation (AID 488745); conditions: Plasmodium falciparum growth; series mostly up to 28.7 µM;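 further: luciferase-expressing P. falciparum in erythrocytes at 2% hematocrit and 0.1% parasitemia; on the % scale 0 is the no-effect control and ±100 the full control effect; nearly all actives have a fitted effect of over 70% in size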
Summary of the method: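 Luciferase-expressing P. falciparum, infected RBCs 2% Hct/0.1% parasitemia (final); 96 h cpd exposure, 37 C, 5% CO2; RPMI 1640 + 0.5% Albumax, bicarbonate, gentamycin. Readout: luminescence loss = growth inhibition.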

[15] = Quantitative high throughput screen for delayed death inhibitors of the malarial parasite plastid, 48 hour incubation (AID 488752); conditions: Plasmodium falciparum growth; series mostly up to 28.7 µM; further: on the % scale 0 is the no-effect control and ±100 the full control effect; nearly all actives have a fitted effect of over 65% in size
Summary of the method: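 Luciferase-expressing P. falciparum in RBCs, 2% Hct, 0.1% parasitemia final; RPMI 1640 + 0.5% Albumax; 48 h, 37 C, 5% CO2; luminescence readout, signal drop = growth inhibition.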

[16] = target: Transient receptor potential cation channel subfamily V member 1 (Homo sapiens) (UniProt Q8NER1); experiment: HTS Assay for Compounds that Act as Enhancers of the Vanilloid Receptor 1 (AID 488979); conditions: TRPV1-expressing cells, enhancer of channel activity, stimulated with capsaicin at EC20; series mostly up to 41.7 µM; further: 0% is about no effect
Summary of the method: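 TRPV1-expressing cells loaded with Fluo-8 calcium dye; compounds added and calcium influx read kinetically for 3 min (agonist phase), then capsaicin at EC20 added and read 2 min more for enhancement. Fluorescence ex 480/em 520 nm.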

[17] = target: Thyrotropin receptor (Homo sapiens) (UniProt P16473); experiment: qHTS Assay for Antagonists of the Thyroid Stimulating Hormone Receptor (AID 488980); conditions: TSHR-expressing cells, cAMP antagonist read-out; series mostly up to 57.5 µM; further: 0% is about no effect
Summary of the method: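 HEK293 cells transfected with human TSHR, suspended in HEPES-buffered HBSS with 70 uM RO 20-1724, were treated with compounds plus TSH at EC80 (4 nM final). cAMP was measured by competitive HTRF (cryptate anti-cAMP antibody, cAMP-d2 acceptor).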

[18] = target: Thyrotropin-releasing hormone receptor (Homo sapiens) (UniProt P34981); experiment: qHTS for Small Molecule Agonists and Allosteric Enhancers of Human TRH Receptor: Validation Screen for Agonists (AID 493127;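 active means calcium activation more than 3 SD above the typical response in the agonist read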;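 further: intracellular calcium rise by fluo-8 fluorescence before TRH EC20 addition; 0% is about no effect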); conditions: TRH receptor agonist cell assay; at 2 µM; active compounds read high
Summary of the method: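 Read-out: intracellular calcium release measured kinetically by FDSS (fluo-8, ex 480/em 530 nm), 1 reading/s after a 10-cycle baseline. TRHR cells, 2000/well, cultured 18 h at 33.5C, dye-loaded at room temp. Compound-evoked positive calcium signal flags agonists.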

Measured: activation

Chain of Thioredoxin reductase 1, cytoplasmic (Rattus norvegicus) (O89049 whole entry, looked up): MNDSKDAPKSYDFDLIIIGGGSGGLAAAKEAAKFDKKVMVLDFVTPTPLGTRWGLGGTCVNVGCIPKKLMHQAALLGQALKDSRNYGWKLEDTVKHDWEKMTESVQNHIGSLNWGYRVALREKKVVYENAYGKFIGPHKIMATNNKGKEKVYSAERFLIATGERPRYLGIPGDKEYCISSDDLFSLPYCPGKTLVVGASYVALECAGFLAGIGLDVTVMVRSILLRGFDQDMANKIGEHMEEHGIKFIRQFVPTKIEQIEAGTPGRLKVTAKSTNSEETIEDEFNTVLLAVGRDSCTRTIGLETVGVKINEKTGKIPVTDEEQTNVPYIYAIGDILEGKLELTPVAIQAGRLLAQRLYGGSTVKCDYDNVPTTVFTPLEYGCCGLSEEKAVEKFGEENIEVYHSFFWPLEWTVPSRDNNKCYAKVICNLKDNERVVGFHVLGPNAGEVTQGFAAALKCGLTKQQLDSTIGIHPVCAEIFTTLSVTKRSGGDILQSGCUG
Chain of D(1A) dopamine receptor (Homo sapiens) (P21728 whole entry, looked up): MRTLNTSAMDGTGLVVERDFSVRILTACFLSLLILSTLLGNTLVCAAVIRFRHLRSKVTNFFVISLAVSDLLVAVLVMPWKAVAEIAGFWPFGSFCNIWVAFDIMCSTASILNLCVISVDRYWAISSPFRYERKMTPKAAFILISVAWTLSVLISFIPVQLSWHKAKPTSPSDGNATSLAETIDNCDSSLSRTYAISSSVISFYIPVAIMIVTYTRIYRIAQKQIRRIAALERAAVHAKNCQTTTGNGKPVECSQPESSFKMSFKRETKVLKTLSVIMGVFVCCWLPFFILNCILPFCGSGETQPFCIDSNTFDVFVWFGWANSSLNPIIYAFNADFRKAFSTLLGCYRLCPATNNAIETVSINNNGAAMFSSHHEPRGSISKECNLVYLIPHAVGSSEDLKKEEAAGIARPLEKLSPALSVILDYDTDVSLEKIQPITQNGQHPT
Chain of DNA polymerase III PolC-type (Bacillus subtilis (strain 168)) (P13267 whole entry, looked up): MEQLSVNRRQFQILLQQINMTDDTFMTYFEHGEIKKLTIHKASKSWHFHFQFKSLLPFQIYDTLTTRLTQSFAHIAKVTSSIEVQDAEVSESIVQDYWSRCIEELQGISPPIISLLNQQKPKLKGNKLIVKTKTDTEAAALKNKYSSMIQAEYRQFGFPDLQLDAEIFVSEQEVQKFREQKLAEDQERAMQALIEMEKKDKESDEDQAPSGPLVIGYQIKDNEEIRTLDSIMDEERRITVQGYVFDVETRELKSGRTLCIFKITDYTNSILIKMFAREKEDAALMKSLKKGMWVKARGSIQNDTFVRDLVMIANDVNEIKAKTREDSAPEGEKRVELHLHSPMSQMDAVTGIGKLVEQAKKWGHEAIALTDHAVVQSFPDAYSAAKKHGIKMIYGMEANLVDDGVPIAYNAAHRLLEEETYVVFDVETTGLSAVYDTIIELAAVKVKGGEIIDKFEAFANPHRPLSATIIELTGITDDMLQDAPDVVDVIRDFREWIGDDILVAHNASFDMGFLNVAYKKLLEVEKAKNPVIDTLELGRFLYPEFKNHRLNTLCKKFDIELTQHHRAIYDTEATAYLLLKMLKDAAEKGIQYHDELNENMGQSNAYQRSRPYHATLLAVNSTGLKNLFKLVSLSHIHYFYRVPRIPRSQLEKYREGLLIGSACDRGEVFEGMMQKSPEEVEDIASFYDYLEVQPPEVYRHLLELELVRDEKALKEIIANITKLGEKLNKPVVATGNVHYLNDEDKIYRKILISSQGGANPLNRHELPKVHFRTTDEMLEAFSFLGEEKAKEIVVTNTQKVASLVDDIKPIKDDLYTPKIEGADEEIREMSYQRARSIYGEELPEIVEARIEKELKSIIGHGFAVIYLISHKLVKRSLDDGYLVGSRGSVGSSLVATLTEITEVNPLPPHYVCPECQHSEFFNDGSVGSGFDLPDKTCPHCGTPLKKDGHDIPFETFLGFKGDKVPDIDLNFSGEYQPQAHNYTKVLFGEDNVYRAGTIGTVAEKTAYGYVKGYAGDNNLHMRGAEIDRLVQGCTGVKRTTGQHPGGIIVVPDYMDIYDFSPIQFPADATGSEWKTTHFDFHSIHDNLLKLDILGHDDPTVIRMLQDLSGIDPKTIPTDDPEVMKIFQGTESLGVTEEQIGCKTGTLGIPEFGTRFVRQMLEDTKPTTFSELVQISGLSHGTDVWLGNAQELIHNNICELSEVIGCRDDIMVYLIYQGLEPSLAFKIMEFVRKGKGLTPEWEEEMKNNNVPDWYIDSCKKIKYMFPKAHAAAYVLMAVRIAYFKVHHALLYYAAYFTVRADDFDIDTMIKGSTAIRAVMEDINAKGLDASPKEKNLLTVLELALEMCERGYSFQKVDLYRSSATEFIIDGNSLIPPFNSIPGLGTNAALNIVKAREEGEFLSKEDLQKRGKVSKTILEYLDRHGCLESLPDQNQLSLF
Chain of Beta-2 adrenergic receptor (Homo sapiens) (P07550 whole entry, looked up): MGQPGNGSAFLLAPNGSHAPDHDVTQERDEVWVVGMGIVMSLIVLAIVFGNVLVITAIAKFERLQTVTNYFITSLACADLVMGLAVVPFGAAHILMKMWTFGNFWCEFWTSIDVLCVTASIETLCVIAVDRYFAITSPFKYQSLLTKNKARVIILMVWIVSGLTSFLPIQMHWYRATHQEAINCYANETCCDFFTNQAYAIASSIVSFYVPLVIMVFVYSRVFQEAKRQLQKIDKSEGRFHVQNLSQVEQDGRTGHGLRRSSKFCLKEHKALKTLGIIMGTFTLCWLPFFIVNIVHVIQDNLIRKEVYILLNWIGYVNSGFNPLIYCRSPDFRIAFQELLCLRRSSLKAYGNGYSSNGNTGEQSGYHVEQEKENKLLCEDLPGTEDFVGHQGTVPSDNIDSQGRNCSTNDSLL
Chain of Chromobox protein homolog 1 (Homo sapiens) (P83916 whole entry, looked up): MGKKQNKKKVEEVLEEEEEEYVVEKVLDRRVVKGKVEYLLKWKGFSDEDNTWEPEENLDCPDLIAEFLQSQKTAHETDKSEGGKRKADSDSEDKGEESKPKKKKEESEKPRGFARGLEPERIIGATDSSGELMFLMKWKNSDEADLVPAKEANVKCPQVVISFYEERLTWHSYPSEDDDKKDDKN
Chain of Flap endonuclease 1 (Homo sapiens) (P39748 whole entry, looked up): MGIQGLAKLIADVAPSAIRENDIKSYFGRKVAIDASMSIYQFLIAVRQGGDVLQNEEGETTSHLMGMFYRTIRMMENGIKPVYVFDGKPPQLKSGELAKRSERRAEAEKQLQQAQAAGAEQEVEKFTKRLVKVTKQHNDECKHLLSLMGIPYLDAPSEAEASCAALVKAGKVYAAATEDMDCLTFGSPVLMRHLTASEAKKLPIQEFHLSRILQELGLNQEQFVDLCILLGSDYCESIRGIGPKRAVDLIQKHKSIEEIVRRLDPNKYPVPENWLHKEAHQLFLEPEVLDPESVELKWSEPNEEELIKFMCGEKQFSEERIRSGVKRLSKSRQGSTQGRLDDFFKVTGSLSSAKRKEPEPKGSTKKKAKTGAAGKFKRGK
Chain of Tumor susceptibility gene 101 protein (Homo sapiens) (Q99816 whole entry, looked up, the tested form may be a part): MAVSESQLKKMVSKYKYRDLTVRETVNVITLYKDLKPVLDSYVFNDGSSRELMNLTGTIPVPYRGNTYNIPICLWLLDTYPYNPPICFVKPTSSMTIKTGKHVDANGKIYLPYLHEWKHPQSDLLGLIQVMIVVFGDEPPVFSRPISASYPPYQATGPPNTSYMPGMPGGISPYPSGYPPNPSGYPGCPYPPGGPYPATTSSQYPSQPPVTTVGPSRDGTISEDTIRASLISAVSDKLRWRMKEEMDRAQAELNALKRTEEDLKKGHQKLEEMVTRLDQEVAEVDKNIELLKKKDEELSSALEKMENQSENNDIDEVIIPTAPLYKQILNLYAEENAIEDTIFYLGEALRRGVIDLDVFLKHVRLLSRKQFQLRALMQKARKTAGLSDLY
Chain of Methanococcus maripaludis chaperonin (MmCpn) (Q6LX38 1-543): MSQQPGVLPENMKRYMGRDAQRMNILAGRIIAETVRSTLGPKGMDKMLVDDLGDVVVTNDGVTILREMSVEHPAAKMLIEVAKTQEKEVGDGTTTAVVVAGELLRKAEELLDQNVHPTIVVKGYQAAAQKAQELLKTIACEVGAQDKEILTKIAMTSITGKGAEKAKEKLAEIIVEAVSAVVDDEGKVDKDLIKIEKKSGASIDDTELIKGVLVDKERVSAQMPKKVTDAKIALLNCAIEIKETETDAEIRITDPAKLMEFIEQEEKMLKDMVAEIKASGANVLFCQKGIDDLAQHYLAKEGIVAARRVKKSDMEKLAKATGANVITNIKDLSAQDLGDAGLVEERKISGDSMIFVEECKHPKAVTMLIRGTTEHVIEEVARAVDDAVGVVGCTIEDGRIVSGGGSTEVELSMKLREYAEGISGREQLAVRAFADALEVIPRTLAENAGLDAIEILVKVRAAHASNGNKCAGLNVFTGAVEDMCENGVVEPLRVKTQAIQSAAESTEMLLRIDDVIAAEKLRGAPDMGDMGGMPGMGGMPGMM
Chain of Thyrotropin-releasing hormone receptor (Homo sapiens) (P34981 whole entry, looked up): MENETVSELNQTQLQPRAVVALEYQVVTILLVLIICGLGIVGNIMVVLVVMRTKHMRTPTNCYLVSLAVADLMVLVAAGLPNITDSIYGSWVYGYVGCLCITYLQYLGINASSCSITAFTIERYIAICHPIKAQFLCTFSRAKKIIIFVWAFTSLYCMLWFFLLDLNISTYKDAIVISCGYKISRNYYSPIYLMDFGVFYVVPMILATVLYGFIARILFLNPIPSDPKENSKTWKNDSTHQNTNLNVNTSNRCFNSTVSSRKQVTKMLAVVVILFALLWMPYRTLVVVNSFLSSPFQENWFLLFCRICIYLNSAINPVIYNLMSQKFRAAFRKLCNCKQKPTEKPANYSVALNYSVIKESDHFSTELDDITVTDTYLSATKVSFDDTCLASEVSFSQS

C=CCc1cccc(C=NNC(=O)CN2CCN(Cc3ccccc3)CC2)c1O
not listed: [13] | [14] | [15] | [16] | [17] | [18]
inactive: all other assays above

C[C@H]1O[C@@H](n2cc(F)c(=O)[nH]c2=O)[C@H](O)[C@H]1O
not listed: [14] | [15] | [16] | [17] | [18]
inactive: all other assays above

CCNC(=O)[C@H]1O[C@@H](n2cnc3c(N)nc(NCCc4ccc(CCC(=O)O)cc4)nc32)[C@H](O)[C@H]1O
inactive: [14] | [15] | [16] | [17] | [18] 0.188%
